Compound activity as filed in PubChem BioAssay.
Calb FLC = affects C. albicans growth with fluconazole. C. albicans CaCi-2 (fluconazole-resistant clinical isolate) + fluconazole, Alamar Blue growth, 48 h. growth inhibition, % (concentration not given with the values). 300,000 compounds, 0.57% hits;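 active = growth inhibition above about 58% in most replicates, limit read from the data, passing the limit was not always enough; inconclusive = exactly half the replicates above a set limit; inactive = most replicates below a set limit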;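 note: all wells also contain fluconazole at 8 µg/ml as a sub-toxic cotreatment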
Shn3 inh set2 = Schnurri-3 reporter inhibition in Clone20 osteoblasts | Clone20 osteoblast Shn3 3'UTR firefly luciferase, 24 h | inhibition, % at 12.5 µM | 360,000 compounds, 0.52% hits | AID 588674;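 active = mean inhibition of at least 75% with every replicate also reaching 75%; inconclusive = mean inhibition at least 75% but some replicate below; inactive = mean inhibition below 75%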
697 NFkB inh = inhibitors of the PMA/ionomycin-induced NF-kB reporter in 697 B cells; 697 B-cell NF-kB luciferase reporter, 16 h; inhibition, % at 4 µM; 330,000 compounds, 0.33% hits; AID 435022; in the data active = inhibition above about 35%
Beta apoptosis = beta cell apoptosis inhibition. INS-1E cytokine-induced death, ATP luminescence, 48 h; percent of positive-control rescue, neutral wells zero. protection from apoptosis, % (no concentration beside the values). 300,000 compounds, 0.8% hits. AID 435005;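 active = Every replicate reaches about 75%, or at least half do and their mean reaches it too, limit read from the data; inconclusive = At least half of replicates reach the limit but their mean does not; inactive = Under half of replicates reach the limit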;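 note: higher means more ATP so stronger rescue from cytokine killing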
Jurkat NFkB inh = inhibitors of the PMA/ionomycin-induced NF-kB reporter in Jurkat cells. inhibition, % at 4 µM. PMA/ionomycin-induced NF-kB luciferase reporter, luminescence. 330,000 compounds, 0.53% hits. AID 435003; in the data active = inhibition above about 50%
697 NFkB conf = lowers PMA/ionomycin-induced NF-kB signal in 697 B cells. shares compounds with 697 NFkB inh. inhibition, % at 4 µM. 697 B-cell NF-kB luciferase, 16 h. 2,000 compounds, 35% hits. AID 449746; in the data active = inhibition mostly above about 28%, no sharp cut-off; inactive = mostly below about 22%
Each line names hits and unclear results; the compound was inactive in the other large screens (follow-up assays come after a bar, where shown). A selection: hits, their analogues and other compounds. The true share with any hit is near 2%.

Cc1cc(=O)[nH]c2c(C)cc(S(=O)(=O)N3CCCCC3)cc12	697 NFkB inh 43 | 697 NFkB conf 36
Cc1ccccc1Nc1nc(Cl)c(C=O)s1	697 NFkB inh 35.1 | 697 NFkB conf 39.5
CN(C)c1ccc(N=Cc2nc(-c3ccccc3)oc2O)cc1	none
COc1cccc(/C=C2\SC(=S)N(CCCC(=O)Nc3ccc(C(=O)O)cc3)C2=O)c1	697 NFkB inh 53.4 | 697 NFkB conf 60.6
CC(=O)Nc1sc(NC(=O)c2ccc(C)cc2)nc1-c1cccs1	697 NFkB inh 35.9 | 697 NFkB conf inactive
COC(=O)C[C@H]1C[C@H]2c3cc(NC(=O)C4CCOCC4)ccc3O[C@H]2[C@@H](CO)O1	none (no result: Calb FLC, 697 NFkB inh, Beta apoptosis, Jurkat NFkB inh)
CCC1CCCCN1CCCNC(=O)c1ccc2nc(N3CCCCC3)sc2c1 (stereo unspecified)	none | 697 NFkB conf inactive
c1ccc(CNc2ncnc3c2cnn3-c2ccccc2)cc1	none
CCCOc1ccc(F)cc1-c1cc(C(=O)Nc2ccc(OC)cc2C)[nH]n1	none (no result: Calb FLC, 697 NFkB inh, Beta apoptosis, Jurkat NFkB inh)
O=C(O)CSc1nnc2c(n1)[nH]c1ccccc12	Calb FLC inconclusive
O=C(Nc1ncccc1O)c1ccc(S(=O)(=O)Nc2ccccc2)cc1	none (no result: Beta apoptosis) | 697 NFkB conf inactive
CSCC[C@H](NS(=O)(=O)c1ccc(C(C)=O)cc1)c1nnc2ccccn12	none
Cc1cc(C(=O)OCC(N)=O)c(C)n1-c1ccccc1	none
Cc1cc(C(F)(F)F)c(C#N)c(SCC(=O)Nc2nc3ccccc3s2)n1	none | 697 NFkB conf inactive
O=C(O/N=C(\c1ccccc1)c1ccncc1)c1ccccc1Cl	none
COc1ccc(CCn2c(-c3ccc(OC)cc3)nc3c(c(=O)c4ccccc4n3C)c2=O)cc1	none
Cn1c(-c2ccccc2)cc2c3no[n+]([O-])c3ccc21	Shn3 inh set2 92, Beta apoptosis 106 | 697 NFkB conf inactive
CC(=O)Nc1ccc2nc(SCC(=O)O)sc2c1	697 NFkB inh 36 | 697 NFkB conf inactive
C#CCn1c(S(=O)(=O)Cc2ccc(C)cc2)nc(-c2ccccc2)c1-c1ccccc1	none | 697 NFkB conf inactive
C(=C\c1nnc(-c2cccs2)o1)/c1ccccc1	none | 697 NFkB conf inactive
Cc1nn(C)c(C)c1CN(C)C(=O)c1cnn2c1NC(c1ccccc1)CC2C(F)(F)F (stereo unspecified)	697 NFkB inh 39 | 697 NFkB conf inactive
CCc1[nH]nc2c1C(c1ccc(Br)s1)C(C#N)=C(N)O2 (stereo unspecified)	697 NFkB inh 43.1 (no result: Calb FLC) | 697 NFkB conf inactive
CC(OC(=O)/C=C/c1ccccc1)C(=O)Nc1cccc(C#N)c1 (stereo unspecified)	none
CCc1nc(SCC(=O)Nc2cc(C)on2)c2c(C)c(C)sc2n1	none
Cc1ccc(/C=C2\SC(=S)N(CCC(=O)NNC(=O)c3ccccc3O)C2=O)cc1	none (no result: Beta apoptosis)
O=C(Cn1cc(COc2ccc(C(=O)c3ccccc3)cc2)nn1)c1ccc(O)cc1	none (no result: Calb FLC, 697 NFkB inh, Beta apoptosis, Jurkat NFkB inh)
C[C@H](CO)N1C[C@H](C)[C@H](CN(C)Cc2ccccc2)Oc2ncc(Br)cc2C1=O	none (no result: Calb FLC, 697 NFkB inh, Beta apoptosis, Jurkat NFkB inh)
CCCCCOC(=O)C1=C(C)NC(=O)NC1c1ccc2c(c1)OCO2 (stereo unspecified)	none
COc1ccc(-c2noc(CCCC(=O)O)n2)cc1	697 NFkB inh 74 | 697 NFkB conf 58
O=C(Nc1nccs1)c1sc2ccccc2c1Cl	none | 697 NFkB conf inactive
Cn1nc(-c2ccc(N3CCOCC3)c(NS(=O)(=O)c3ccccc3)c2)c2ccccc2c1=O	697 NFkB inh 61 | 697 NFkB conf 33
Ic1ccc(N2CCN(Cc3c[nH]c4ncccc34)CC2)cc1	none (no result: Calb FLC)
CN(C)c1ccc(C(O)Cc2nc3ccccc3n2C)cc1 (stereo unspecified)	none | 697 NFkB conf inactive
Cc1c(C(=O)OCCOc2ccccc2)[nH]c2c1C(=O)CCC2	none | 697 NFkB conf inactive
C=CCOc1ccccc1CN(C(=O)CCl)c1ccc2c(c1)OCO2	697 NFkB inh 42 | 697 NFkB conf 32
NS(=O)(=O)c1ccc(NS(=O)(=O)c2ccc(NC(=O)C3CC3)cc2)cc1	none
O=C(CN1CCN(Cc2ccccc2)CC1)Nc1cccc(Cl)c1	none
Cn1[nH]c2c(c1=O)[C@H](c1ccc(F)cc1)O[C@H](CCc1ccccc1)C2	none (no result: Calb FLC, 697 NFkB inh, Beta apoptosis, Jurkat NFkB inh)
O=C(O)c1ccccc1C(=O)NCc1cccnc1	none (no result: Beta apoptosis)
Cc1ccc([N+](=O)[O-])cc1NC(=O)C1CCN(S(C)(=O)=O)CC1	none
CCN(CC)CCCN=Cc1c(-c2ccccc2)[nH]n(-c2nc3ccccc3s2)c1=O	697 NFkB inh 40.1 | 697 NFkB conf 42.1
CC(C)Oc1ccc(C(=O)Nc2ccc(N(C)C)cc2)cc1	697 NFkB inh 45 | 697 NFkB conf 36
COc1ccc(-c2noc(N3CCC(C(=O)Nc4ccc(OC)cc4OC)CC3)n2)cc1	none
CCC1(c2ccc(Cl)cc2)NC(=O)N(CC(=O)NC2CCCC(C)C2C)C1=O (stereo unspecified)	697 NFkB inh 39 (no result: Calb FLC, Beta apoptosis) | 697 NFkB conf inactive
Cc1cc(Cl)c(S(=O)(=O)NC(C(=O)O)C(C)C)cc1OCC(=O)NC1CCCCC1 (stereo unspecified)	697 NFkB inh 37 | 697 NFkB conf inactive
Cc1ccc2nc(-c3ccccc3N)[nH]c2c1	none | 697 NFkB conf inactive
CC(C)CCN1CCN(Cc2nc(-c3ccc(F)cc3)cs2)CC1CCO (stereo unspecified)	none
COc1cccc(NC(=O)c2ccc3nc(C)c(N(C)Cc4ccc(NC(C)=O)cc4)n3c2)c1	none (no result: Calb FLC, 697 NFkB inh, Beta apoptosis, Jurkat NFkB inh)
Cc1ccc(-c2nn3c(C)nnc3c3ccccc23)cc1S(=O)(=O)NCCN1CCOCC1	697 NFkB inh 53.0 | 697 NFkB conf 30.5
CCOC(=O)/C=C(\C)Sc1cc(=O)oc2ccccc12	Calb FLC inconclusive, 697 NFkB inh 35.7 | 697 NFkB conf 27.8
Cc1ccnc(Nc2nc(-c3ccccc3)cs2)c1	none | 697 NFkB conf inactive
Cc1noc(C)c1CSCC(=O)N1CCN(c2ccc(F)cc2)CC1	none
CCCCSc1nnc2c(n1)[nH]c1ccccc12	none | 697 NFkB conf inactive
Oc1cc(O)cc(-c2cc3ccc(O)cc3o2)c1	697 NFkB inh 38 | 697 NFkB conf 35
COc1ccc(-c2csc(Nc3cccc(C)n3)n2)cc1	none (no result: Beta apoptosis) | 697 NFkB conf inactive
Cc1cc(NCCCN2CCOCC2)n2ncc(-c3ccc(Cl)cc3)c2n1	none
COc1cccc(N2CCN(c3nc(C)cc(=O)[nH]3)CC2)c1	none
NC(CCc1ccccc1)c1csc(NC(=O)Nc2cccc(C(F)(F)F)c2)n1 (stereo unspecified)	none (no result: Calb FLC, 697 NFkB inh, Beta apoptosis, Jurkat NFkB inh)
O=C(Cc1cccc2ccccc12)Nc1ccc(-c2cc3ccccc3oc2=O)cc1	697 NFkB inh 72 (no result: Calb FLC) | 697 NFkB conf 50
O=C(O)C1CCN(S(=O)(=O)/C=C/c2ccccc2)CC1	none
COc1ccc(N=Cc2ccccc2O)cc1	none (no result: Calb FLC, 697 NFkB inh, Beta apoptosis, Jurkat NFkB inh)
Cc1cc(/C=N/NC(=O)Cn2c3ccccc3c(=O)c3ccccc32)c(C)n1-c1ccc(Cl)cc1	none (no result: 697 NFkB inh, Beta apoptosis, Jurkat NFkB inh)
CCN=c1scc(C)n1/N=C/c1cc(Br)c(O)c(Br)c1	none
O=C(CSc1nncn1-c1ccccc1)N1CCCC1	none
